Assay outcomes deposited in PubChem by several laboratories.
RT RNaseH block: inhibitors of HIV-1 reverse transcriptase RNase H | 1.9% of 65,000 active | AID 565 | RT-RNase H RNA/DNA duplex cleavage, fluorescence | P04585 | inhibition, % at 10 µM; in the data active = inhibition above about 50%
RmlCD inh mix: inhibitors of RmlC and RmlD coupled enzymes; RmlC/RmlD coupled enzyme inhibition, 384-well mixture HTS; inhibition, % at 5.5 µM; 0.39% of 110,000 active; AID 1532; in the data active = inhibition above about 30%, passing the limit was not always enough
* hit, by the source's call; nt = no result shown; + = active, no number. The entries come from a sample that favours hits as a whole.

SMILES	RT RNaseH block	RmlCD inh mix
COc1ccc(Oc2ccccc2C=O)cc1	nt	14
C=CCn1c(C)nc2c(c1=O)c1nc3ccccc3nc1n2-c1ccc(C)cc1	-9	nt
N#CC1=C(N)SC(N)=C(C#N)C1c1c(Cl)cccc1Cl	-12	1
CC(=O)Nc1sc2c(c1C#N)CCCC2	nt	-33
Nn1c(-c2ccco2)n[nH]c1=S	49	-12
CC(C)c1ccc(C2CC(=O)N3CN(Cc4ccco4)CSC3=C2C#N)cc1 (stereo not drawn)	59*	5
Cc1cc(OC(=O)c2ccco2)c2c3c(c(=O)oc2c1)CCCC3	nt	-9
Cc1sc2nc(SCC(=O)NCc3ccco3)n(Cc3ccccc3)c(=O)c2c1C	nt	-5
COc1ccc(/C=N/Nc2ccccc2)cc1Cn1nc(C)c([N+](=O)[O-])c1C	nt	7
COC(=O)c1sc2ccccc2c1N	54*	-5
CCOc1ccc2oc(-c3ccccc3)c(C(=O)O)c2c1	-7	26
CCOC(=O)c1c(-c2ccco2)csc1N	56*	-6
Cc1cc(CNC(=O)C(C)Cc2ccccc2)nn1C (stereo not drawn)	nt	-5
Cc1ccc(C(O)(COC(=O)C(C)C)COC(=O)C(C)C)c(O)c1	nt	0
CCOC(=O)c1ccc(NC(=O)CC2Sc3ncnn3C2=O)cc1 (stereo not drawn)	60*	-15
COC(=O)c1ccc2c(c1)C(C)(C)C(/C=C/c1ccc(O)cc1)=[N+]2C	nt	19
COc1ccc(NC(=S)NCc2ccco2)c(OC)c1	nt	8
CC1Cc2ccccc2N1Cc1nc2cc(Cl)ccc2c(=O)[nH]1 (stereo not drawn)	nt	-15
CCC(c1nnnn1Cc1ccco1)N(CCc1ccccc1)Cc1cc2cc(C)ccc2[nH]c1=O (stereo not drawn)	61*	-4
COc1ccc(S(=O)(=O)Nc2cc(C)c(O)cc2C(C)C)cc1	55*	-42
Cc1ccc(C)c(S(=O)(=O)N2CCN(CC(=O)NC(=O)NCc3ccccc3)CC2)c1	-4	4
CC(CCc1ccc(O)cc1)NCCc1ccc(O)c(O)c1 (stereo not drawn)	nt	10
CCC(Sc1ccc(C(=O)O)cc1)C(=O)O (stereo not drawn)	57*	2
COCc1n[nH]c(=S)n1-c1cccc2ccccc12	4	2
CCN(C)c1ccc(/C=N\n2nnnc2N)cc1	-15	71*
SMILES	RT RNaseH block	RmlCD inh mix
O=C(c1ccc(-c2cccc(C(F)(F)F)c2)o1)N1CCOCC1	-32	-10
CCCCNC(=O)c1onc(CSc2cccc3ccccc23)c1C(=O)O	nt	-9
COc1cc(NC(=O)CN2C(=O)c3ccccc3S2(=O)=O)c(OC)cc1Cl	-9	2
Cc1c(Cl)cccc1-n1nnnc1-c1cccs1	-56	7
CCOC(=O)c1cc(OC(=O)c2cccs2)n(-c2ccccc2)n1	50*	-8
Fc1cccc(CSc2nc3ncccc3[nH]2)c1	nt	-3
Cc1cc2nc(C)n(CCCNC(=O)Nc3cccc4ccccc34)c2cc1C	nt	5
S=C(c1ccc(-c2cc(Cl)ccc2Cl)o1)N1CCOCC1	-39	-22
O=C(c1ccc(CNS(=O)(=O)c2ccccc2)cc1)N1CCN(c2ccccn2)CC1	63*	nt
Cc1cccc(N2CCN(C(=O)COc3cc(=O)n(C)c4ccccc34)CC2C)c1 (stereo not drawn)	0	nt
S=c1[nH]nc(-c2ccco2)n1-c1cccc2ccccc12	54*	12
CCS(=O)(=O)N1Cc2ccccc2CC1C(=O)N1CCN(c2cccc(C)c2C)CC1 (stereo not drawn)	24	-2
C=CCn1c(SCC(=O)Nc2nccs2)nnc1-c1cc2cccc(OC)c2o1	53*	12
COc1ccc(CN(CCN2CCOCC2)C(=O)c2c(F)cccc2F)cc1OC	62*	-5
CCCC(=O)N1CCN(c2ccc([N+](=O)[O-])c(NC(C)c3ccccc3)c2)CC1 (stereo not drawn)	nt	-7
O=C(Nc1nnc(Cc2ccccc2)s1)c1ccco1	nt	3
CCN(CC)C(=O)c1sc2nc(-c3cccs3)cc(-c3cccs3)c2c1N	52*	nt
COc1ccc(-n2cnc3c(cnn3CCC#N)c2=N)cc1	4	13
O=c1cc(CSc2nnc(-c3cccs3)n2Cc2ccccc2)nc2sc3ccccc3n12	51*	-10
Cc1ccc(C2C(/C=C3/SC(=S)NC3=O)=C(c3cccs3)Oc3ccccc32)cc1 (stereo not drawn)	nt	15
O=C(Nc1ccc(N2CCOCC2)cc1)c1ccncc1	nt	14
CCOC(=O)c1sc2nc(SCC(=O)NCc3ccco3)n(Cc3ccccc3)c(=O)c2c1C	66*	nt
C/C(=N\O)C(=O)C(CN1CCCCC1)CN1CCCCC1	51*	-4
